# Test results as given in PubChem BioAssay.
# The list shows a part of the results.
# Biological target: Regulator of G-protein signaling 19 (Homo sapiens) (UniProt P49795)
# Experiment: modulators of RGS–Galpha-o binding, primary screen, biochemical, multiplexed beads, flow cytometry, RGS4/7/8/16/19 (AID 1504);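 also: fluorescently labeled Galpha-o bound to GDP with aluminium fluoride binding biotinylated RGS beads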
# Settings: multiplexed bead flow cytometry, measured here: RGS19 interaction, at 10 µM
compound,measurement,value
CC(C)N(CC#CCC1(O)c2ccccc2-c2ccccc21)C(C)C,RGS19–Galpha-o binding response,78.4%
